# In PubChem BioAssay (NCATS):
# Records with an inconclusive call do not appear. A call without a number means that no potency is given here. Activity calls are given as the source filed them. The call rests on the fitted dose curve; in most records, active means well fitted curve in the direction sought with a large enough effect; inconclusive means small, poorly fitted or top-dose-only effect, or another doubt; inactive means no such curve, though single readings can be large; an effect the other way counts as inactive or inconclusive.
# What was measured:
# [1] = biological target: Glutathione peroxidase 1 (Homo sapiens) (UniProt P07203); assay: Primary qHTS Assay for Inhibitors of Recombinant Selenoprotein Glutathione Peroxidase 1 (GPX1) (AID 1845191); further: nearly all actives have a fitted effect of over 65% in size; further: potency means the concentration at half of the fitted maximal effect
# How it was run: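 NADPH consumption tracked by fluorescence at 340/450 nm between t=0 and t=15 min, room temperature. Final mix: 10 nM GPX1, 100 nM glutathione reductase, 1 mM GSH, 0.5 mM NADPH, 0.5 mM cumene hydroperoxide, 0.01% BSA; 30 min compound–enzyme preincubation.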
# [2] = biological target: Phospholipid hydroperoxide glutathione peroxidase GPX4 (Homo sapiens) (UniProt P36969); assay: Primary qHTS Assay for Inhibitors of Recombinant Selenoprotein Glutathione Peroxidase 4 (GPX4) (AID 1845192); further: nearly all actives have a fitted effect of over 65% in size; further: potency means the concentration at half of the fitted maximal effect
# How it was run: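 NADPH consumption followed by fluorescence at 340/450 nm, t=0 and after 15 min at room temperature. Reaction started with cumene hydroperoxide (0.5 mM final) after 30 min compound–GPX4 preincubation; final 200 nM GPX4, 100 nM GR, 1 mM GSH, 0.5 mM NADPH.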
# [3] = biological target: Luciferin 4-monooxygenase (Photinus pyralis) (UniProt P08659); assay: Primary firefly luciferase (FLuc) qHTS assay for identification of artifact compounds. (AID 1845220); further: nearly all actives have a fitted effect of over 60% in size
# How it was run: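 Cell-free, 1536-well qHTS. Buffer pH 7.6 with 0.01% Tween-20 and 0.05% BSA; 10 uM D-luciferin, 10 uM ATP; 10 nM P. pyralis luciferase; luminescence after 5 min.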
# [4] = Primary fluorescence-based thiol-reactive (MSTI) qHTS assay for identification of artifact compounds. (AID 1845221);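 further: series mostly up to about 54 µM; thiol-reactive compounds lower the probe fluorescence signal; nearly all actives have a fitted effect of over 65% in size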
# How it was run: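 Curve-fitted percent inhibition (4-parameter Hill) derived from fluorescence, Ex 525/Em 598 nm, scaled with Acetyl-MSTI and MSTI; 1 h incubation at room temperature.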
# [5] = tested on: Nanoluciferase (engineered Oplophorus gracilirostris luciferase); assay: Primary Nanoluciferase (NLuc) qHTS assay for identification of artifact compounds. (AID 1845222); further: series mostly up to about 54 µM
# How it was run: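 Compounds are pinned into diluted (1:55) conditioned medium of NLuc-expressing S16 cells and held 15 min at room temperature protected from light. Nano-Glo substrate follows, and luminescence is read 5 min later.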
# [6] = Primary redox qHTS assay for identification of artifact compounds. (AID 1845223)
# How it was run: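 Redox-cycling detection via DTT (250 uM final) oxidation coupled to Amplex Red (25 uM)/HRP (250 mU/mL) in HBSS. 15 min preincubation plus 30 min after DTT, room temperature. Ex/Em 525/598 nm; 4-parameter Hill fit against DMSO and 10 uM DA3003.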
# Phospholipid hydroperoxide glutathione peroxidase GPX4 (Homo sapiens), sequence (P36969 whole entry, looked up): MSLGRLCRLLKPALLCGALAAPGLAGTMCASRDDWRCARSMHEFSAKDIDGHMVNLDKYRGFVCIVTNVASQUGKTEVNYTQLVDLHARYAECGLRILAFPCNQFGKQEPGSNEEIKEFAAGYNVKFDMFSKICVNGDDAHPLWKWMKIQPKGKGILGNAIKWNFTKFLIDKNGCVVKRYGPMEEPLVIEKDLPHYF
# Glutathione peroxidase 1 (Homo sapiens), sequence (P07203 whole entry, looked up): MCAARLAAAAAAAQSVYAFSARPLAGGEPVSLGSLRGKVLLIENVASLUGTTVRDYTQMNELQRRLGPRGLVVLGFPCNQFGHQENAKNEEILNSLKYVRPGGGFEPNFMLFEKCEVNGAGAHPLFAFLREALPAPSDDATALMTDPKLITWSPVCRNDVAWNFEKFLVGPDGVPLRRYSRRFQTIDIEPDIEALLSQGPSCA
structure (smiles),measurement,setting,value
Nc1nc2c(ncn2[C@@H]2O[C@H](CO)[C@@H](O)[C@@H]2O)c(=O)[nH]1,Potency,[1],inactive
same,Potency,[2],inactive
N.N.O=C(O)C1(C(=O)O)CCC1.[Pt],Potency,[1],inactive
same,Potency,[2],22.7 µM (active)
CNC(=O)[C@H]1O[C@@H](n2cnc3c(NCc4cccc(I)c4)ncnc32)[C@H](O)[C@@H]1O,Potency,[1],inactive
same,Potency,[2],inactive
CC(C)NC[C@@H](O)c1ccc(O)c(O)c1,Potency,[1],inactive
same,Potency,[2],inactive
CCCN(CC1CC1)c1nc(C)nc(Nc2c(Cl)cc(Cl)cc2Cl)c1Cl,Potency,[1],inactive
same,Potency,[2],inactive
C=CCCCCCCCCC(=O)O,Potency,[1],inactive
same,Potency,[2],inactive
O=Nc1ccc2oc(=O)ccc2c1,Potency,[1],inactive
same,Potency,[2],inactive
O=C(/C=C/c1ccc(O)c(O)c1)OCCc1ccccc1,Potency,[1],inactive
same,Potency,[2],inactive
CC[C@H]1OC(=O)[C@H](C)[C@@H](O[C@H]2C[C@@](C)(OC)[C@@H](O)[C@H](C)O2)[C@H](C)[C@@H](O[C@@H]2O[C@H](C)C[C@H](N(C)C)[C@H]2O)[C@](C)(O)C[C@@H](C)C(=O)[C@H](C)[C@@H](O)[C@]1(C)O,Potency,[1],inactive
same,Potency,[2],inactive
CCOC(=O)c1ccccc1O,Potency,[1],inactive
same,Potency,[2],inactive
CN=c1nc(-c2ccccc2)n(-c2ccccc2)s1,Potency,[1],inactive
same,Potency,[2],inactive
N#C/C(=C\c1ccc(O)c(O)c1)C(=O)NCc1ccccc1,Potency,[1],inactive
same,Potency,[2],inactive
Cc1c(C(=O)O)c(O)cc2c1C(=O)c1c(O)c([C@@H]3O[C@H](CO)[C@@H](O)[C@H](O)[C@H]3O)c(O)c(O)c1C2=O,Potency,[1],inactive
same,Potency,[2],inactive
NC(=S)c1ccc[n+]([C@@H]2O[C@@H](COP(=O)([O-])OP(=O)(O)OC[C@H]3O[C@@H](n4cnc5c(N)ncnc54)[C@H](OP(=O)(O)O)[C@@H]3O)C(O)C2O)c1 (some centres undefined),Potency,[1],inactive
same,Potency,[2],inactive
O=C(O)c1ccccc1Nc1cccc(C(F)(F)F)c1,Potency,[1],inactive
same,Potency,[2],inactive
O=C(Nc1ccncc1)c1cc([N+](=O)[O-])ccc1Cl,Potency,[1],inactive
same,Potency,[2],inactive
NC(=O)C(c1ccccc1)(c1ccccc1)[C@@H]1CCN(CCc2ccc3c(c2)CCO3)C1,Potency,[1],inactive
same,Potency,[2],inactive
O=C(O)/C=C\C(=O)O,Potency,[1],inactive
same,Potency,[2],inactive
COc1ccc(-c2cc(=S)ss2)cc1,Potency,[1],11.4 µM (active)
same,Potency,[2],inactive
CN1CCc2ccccc2Cc2[nH]c3ccccc3c2CC1,Potency,[1],inactive
same,Potency,[2],inactive
Nc1ccn([C@@H]2O[C@H](CO)[C@@H](O)[C@@H]2O)c(=O)n1,Potency,[1],inactive
same,Potency,[2],inactive
CCCCC1C(=O)N(c2ccccc2)N(c2ccc(O)cc2)C1=O (centres undefined),Potency,[1],inactive
same,Potency,[2],inactive
Nc1ncnc2c1ncn2[C@@H]1O[C@H](COP(=O)(O)CP(=O)(O)OP(=O)(O)O)[C@@H](O)[C@H]1O,Potency,[1],inactive
same,Potency,[2],inactive
CCCCCCCCCCCCCCCC(=O)OC(C)C,Potency,[1],inactive
same,Potency,[2],inactive
CCCCCCCCc1ccc(-c2ccc(C(=O)O)cc2)cc1,Potency,[1],inactive
same,Potency,[2],inactive
CN1CC(=O)N/C1=N/C(=O)Nc1cccc(Cl)c1,Potency,[1],inactive
same,Potency,[2],inactive
NC(=O)C(=O)O,Potency,[1],inactive
same,Potency,[2],inactive
CCCCCCCCCCCCOCCO,Potency,[1],inactive
same,Potency,[2],inactive
S=c1[nH]c2ccccc2s1,Potency,[1],inactive
same,Potency,[2],inactive
CC(C)NCC(O)COc1cccc2ccccc12 (centres undefined),Potency,[1],inactive
same,Potency,[2],inactive
Cc1c(Nc2ncccc2C(=O)O)cccc1C(F)(F)F,Potency,[1],inactive
same,Potency,[2],inactive
O=C(O)c1cc(=O)c2c(Cl)cc(Cl)cc2[nH]1,Potency,[1],inactive
same,Potency,[2],inactive
Oc1ccccc1O,Potency,[1],inactive
same,Potency,[2],inactive
NS(=O)(=O)C#Cc1ccccc1,Potency,[1],inactive
same,Potency,[2],inactive
c1ccc2sc(SSc3nc4ccccc4s3)nc2c1,Potency,[1],inactive
same,Potency,[2],inactive
[O-][n+]1ccccc1SSc1cccc[n+]1[O-],Potency,[1],inactive
same,Potency,[2],inactive
CC(=O)c1ccc(OCC(=O)N2CCCCC2)cc1,Potency,[1],inactive
same,Potency,[2],inactive
same,Potency,[3],inactive
same,outcome,[4],inactive
same,Potency,[5],inactive
same,outcome,[6],inactive
COc1cc(CNC(=O)CCCC/C=C/C(C)C)ccc1O,Potency,[1],inactive
same,Potency,[2],inactive
same,Potency,[3],inactive
same,outcome,[4],inactive
same,Potency,[5],inactive
same,outcome,[6],inactive
Fc1ccc(C(OCCCc2cnc[nH]2)c2ccc(F)cc2)cc1,Potency,[1],inactive
same,Potency,[2],inactive
CC(=O)O[C@H]1C[C@@]2(C)[C@@H](C[C@@H](O)[C@H]3[C@@]4(C)CC[C@@H](O)[C@@H](C)[C@@H]4CC[C@@]32C)/C1=C(\CCC=C(C)C)C(=O)O,Potency,[1],inactive
same,Potency,[2],inactive
same,Potency,[3],inactive
same,outcome,[4],inactive
same,Potency,[5],inactive
same,outcome,[6],inactive
CC(N)C(=O)OC(C)(C)Cc1ccc(Cl)cc1 (centres undefined),Potency,[1],inactive
same,Potency,[2],inactive
COc1cc(/C=C/C(=O)N2CCN(CC(=O)N3CCCC3)CC2)cc(OC)c1OC,Potency,[1],inactive
same,Potency,[2],inactive
same,Potency,[3],inactive
same,outcome,[4],inactive
same,Potency,[5],inactive
same,outcome,[6],inactive
CNC(=O)[C@H]1O[C@@H](n2cnc3c(NCc4ccc(N)cc4)ncnc32)[C@H](O)[C@@H]1O,Potency,[1],inactive
same,Potency,[2],inactive
CCNC(=O)[C@H]1O[C@@H](n2cnc3c(N)nc(NCCc4ccc(CCC(=O)O)cc4)nc32)[C@H](O)[C@@H]1O,Potency,[1],inactive
same,Potency,[3],inactive
same,outcome,[4],inactive
same,Potency,[5],inactive
same,outcome,[6],inactive
C#CC1(O)CC[C@H]2[C@@H]3CCC4=CCCC[C@@H]4[C@H]3CC[C@@]21C (some centres undefined),Potency,[2],inactive
Nc1ccc(O)c(C(=O)O)c1,Potency,[2],inactive
